# Assay outcomes: PubChem BioAssay, Broad Institute
# IDE exosite inh: exo-site inhibitors of human IDE, primary screen, biochemical, fluorescence anisotropy, probe displacement. purified IDE, FL-6b probe fluorescence polarization; stronger effect = lower value. AID 1259349, 2017. Insulin-degrading enzyme (Homo sapiens), P14735. z-score at 20 µM. 17,000 compounds, 6.3% hits;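 active means z-score of -3 or lower, meaning strong loss of probe binding signal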;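 further: His-tagged human IDE residues 42-1019 made in E. coli with 30 nM FL-6b probe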
# Target sequence (P14735 42-1019 limits assumed): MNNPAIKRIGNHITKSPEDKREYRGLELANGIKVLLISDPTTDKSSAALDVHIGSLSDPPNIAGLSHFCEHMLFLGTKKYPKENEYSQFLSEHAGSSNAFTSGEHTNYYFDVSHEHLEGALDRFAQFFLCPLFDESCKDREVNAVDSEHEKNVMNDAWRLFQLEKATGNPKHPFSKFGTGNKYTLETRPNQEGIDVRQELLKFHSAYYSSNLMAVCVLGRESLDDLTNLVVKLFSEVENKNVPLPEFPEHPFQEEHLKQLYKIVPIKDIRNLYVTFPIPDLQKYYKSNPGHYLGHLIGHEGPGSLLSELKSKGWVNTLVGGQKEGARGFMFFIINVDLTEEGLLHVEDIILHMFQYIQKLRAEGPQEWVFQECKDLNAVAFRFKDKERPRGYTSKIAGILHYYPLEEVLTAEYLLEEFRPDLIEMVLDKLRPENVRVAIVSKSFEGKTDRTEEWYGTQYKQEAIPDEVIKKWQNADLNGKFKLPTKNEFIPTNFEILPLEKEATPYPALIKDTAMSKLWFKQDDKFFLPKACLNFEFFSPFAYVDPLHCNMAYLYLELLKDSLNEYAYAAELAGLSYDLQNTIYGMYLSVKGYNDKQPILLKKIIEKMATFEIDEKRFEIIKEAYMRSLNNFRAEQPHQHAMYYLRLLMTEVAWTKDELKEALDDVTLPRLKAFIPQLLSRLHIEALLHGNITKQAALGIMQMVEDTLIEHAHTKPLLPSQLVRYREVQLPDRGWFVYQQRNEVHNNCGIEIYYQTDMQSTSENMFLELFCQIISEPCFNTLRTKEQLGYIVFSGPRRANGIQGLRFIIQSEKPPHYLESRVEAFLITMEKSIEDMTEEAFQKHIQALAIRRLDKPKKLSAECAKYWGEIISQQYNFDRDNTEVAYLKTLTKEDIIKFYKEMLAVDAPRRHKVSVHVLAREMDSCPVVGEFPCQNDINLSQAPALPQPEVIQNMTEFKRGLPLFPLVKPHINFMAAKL
# * hit, by the source's call; ! = not active in a repeat. Shown is part of a subset that was picked to be rich in hits.
SMILES,IDE exosite inh
OC[C@@H]1[C@H](c2ccc(-c3ccccc3F)cc2)[C@@H]2CN(Cc3cncnc3)CCCCN12,-1.62
COCC(=O)Nc1ccc2c(c1)C(=O)N(C)C[C@H](OC)[C@H](C)CN(CCc1ccccc1)[C@H](C)CO2,0.9
CN1C(=O)c2cc(NC(=O)c3cccc(C(F)(F)F)c3)ccc2OC[C@@H]2O[C@H](CC(=O)NCCN3CCCC3)CC[C@@H]21,-1.33
N#C[C@H]1[C@H](c2ccc(C#Cc3ccccc3F)cc2)[C@H](CO)N1C(=O)C1CCC1,2.22
COCC(=O)N1CC(=O)N2[C@H](C1)[C@H](c1ccc(C#CCc3ccccc3)cc1)[C@@H]2CO,1.21
COc1ccc2c3c([nH]c2c1)[C@@H](CO)N(C(C)=O)CC31CCN(C(C)=O)CC1,1.15
O=C(CN1CCOCC1)N1CCCCN2[C@H](CO)[C@H](c3ccc(-c4ccccc4F)cc3)[C@@H]2C1,-0.000576
O=C(c1cnccn1)N1CC(=O)N2[C@@H](CO)[C@H](c3ccc(-c4ccc(F)cc4)cc3)[C@@H]2C1,1.29
CCCNC(=O)N1CC(=O)N2[C@H](C1)[C@@H](c1ccc(-c3ccc(F)cc3)cc1)[C@@H]2CO,0.755
N#C[C@@H]1[C@@H](c2ccccc2)[C@@H](CO)N1C(=O)c1cccnc1,6.28
OC[C@@H]1[C@H](c2ccc(C3=CCCC3)cc2)[C@H]2CN(Cc3cncnc3)CCCCN12,0.59
N#C[C@H]1[C@H](c2ccc(C3=CCCCC3)cc2)[C@@H](CO)N1C(=O)c1cccc(F)c1,4.19
O=C(Nc1cccc(F)c1)N1CC(=O)N2[C@H](C1)[C@H](c1ccc(Br)cc1)[C@@H]2CO,0.76
CCCC#Cc1ccc([C@@H]2[C@@H](CO)N3C(=O)CN(C(=O)Cc4cccnc4)C[C@@H]23)cc1,-1.62
Cc1ccccc1-c1ccc([C@@H]2[C@H](CO)N3CCCCN(C(=O)c4cccnc4)C[C@@H]23)cc1,-8.42*
CCC(=O)N1CCCCN2[C@H](C1)[C@@H](c1ccc(C#Cc3cccnc3)cc1)[C@@H]2CO,-2.37
CCC(=O)NC[C@@H]1[C@@H](c2ccc(C3=CCCC3)cc2)[C@@H](CO)N1CC1CC1,1.29
N#C[C@H]1[C@@H](c2ccc(C#Cc3ccc(F)cc3)cc2)[C@H](CO)N1C(=O)C1CCCC1,5.36
CC(C)NC(=O)N1CCCCN2[C@H](CO)[C@@H](c3ccc(C#C[C@@H](C)O)cc3)[C@@H]2C1,3.62
COc1cccc(-c2ccc([C@@H]3[C@@H](CO)N4C(=O)CN(C(=O)C5CCOCC5)C[C@@H]34)cc2)c1,-5.8*
Cc1ccc(-c2ccc([C@H]3[C@@H](CO)N4C(=O)CN(C(=O)c5ccncc5)C[C@H]34)cc2)cc1,-0.889
Cn1cnc(S(=O)(=O)N2CCCCN3[C@H](CO)[C@@H](c4ccc(-c5ccccc5F)cc4)[C@@H]3C2)c1,-11.3*
O=C(C1CCOCC1)N1C[C@@H]2N[C@H](C1)C2c1ccc(-c2ccccc2F)cc1 (some centres not stated),-3.02*!
O=C(Nc1ccc(C(F)(F)F)cc1)N[C@@H]1C=C[C@H](CC(=O)N2CCCCC2)O[C@H]1CO,0.65
O=C(c1cccnc1)N1CC(=O)N2[C@@H](CO)[C@@H](c3ccc(C#CCC4CCCC4)cc3)[C@@H]2C1,1.74
SMILES,IDE exosite inh
COc1ccc2c3c(n(C)c2c1)[C@H](CO)N(S(C)(=O)=O)CC31CCN(C(=O)Nc2cccc(F)c2)CC1,-0.767
O=C(c1cnccn1)N1CC(=O)N2[C@H](CO)[C@@H](c3ccc(/C=C/c4ccccc4)cc3)[C@H]2C1,-6.5*
O=C1CN(S(=O)(=O)Cc2ccccc2)C[C@H]2[C@@H](c3ccc(C#Cc4ccccc4)cc3)[C@@H](CO)N12,-3.46*
Cc1ccccc1-c1ccc([C@@H]2[C@@H](CO)N3CCCCN(C(=O)c4cccnc4)C[C@H]23)cc1,-2.23
CCCNC(=O)N1CC(=O)N2[C@@H](CO)[C@H](c3ccc(C#Cc4ccc(F)cc4)cc3)[C@@H]2C1,2.09
COc1cccc(-c2ccc(C3[C@@H]4CN(C(=O)C5CCCCC5)C[C@H]3N4)cc2)c1 (some centres not stated),-0.312
C/C=C/c1ccc([C@H]2[C@@H](CO)N3CCCCN(C(=O)Nc4ccccc4F)C[C@@H]23)cc1,-0.836
O=C(NC1CCCC1)N1CCCCN2[C@H](CO)[C@H](c3ccc(-c4ccccc4)cc3)[C@H]2C1,-5.05*
N#C[C@H]1[C@@H](c2ccc(C#Cc3ccccc3F)cc2)[C@@H](CO)N1C(=O)C1CCOCC1,-3.66*
CS(=O)(=O)N1[C@H](CO)[C@H](c2ccccc2-c2ccccc2F)[C@@H]1C#N,-0.193
CN1C(=O)c2cc(NC(=O)Nc3ccccc3Cl)ccc2OC[C@@H]2O[C@H](CC(=O)O)CC[C@@H]21,-0.562
C[C@@H]1CN([C@H](C)CO)C(=O)CCCn2cc(nn2)CO[C@@H]1CN(C)C(=O)Nc1cccc(C(F)(F)F)c1,0.678
O=C(NC1CCCC1)[C@H]1[C@H](CO)[C@H]2Cn3c(ccc(C4=CCCCC4)c3=O)[C@@H]1N2CC1CC1,-0.417
CN(C)C(=O)c1cccc(-c2ccc([C@@H]3[C@@H](CO)N4C(=O)CN(C(=O)C5CC5)C[C@H]34)cc2)c1,2.22
COc1ccc2c3c(n(C)c2c1)[C@H](CO)N(C(=O)Nc1ccc(F)cc1)CC31CN(S(=O)(=O)c2cn(C)cn2)C1,0.383
CN1CCCCN2[C@H](CO)[C@@H](c3ccc(C#CC4(O)CCCC4)cc3)[C@H]2C1,3.32
CO[C@H]1CN(C)C(=O)c2cc(NS(C)(=O)=O)ccc2OC[C@H](C)N(Cc2cncnc2)C[C@@H]1C,-0.649
COc1ccccc1-c1ccccc1[C@@H]1[C@H](C#N)N(C(=O)CN(C)C)[C@H]1CO,-0.82
CCS(=O)(=O)N1CC(=O)N2[C@H](CO)[C@@H](c3ccc(C#Cc4ccc(F)cc4)cc3)[C@@H]2C1,1.81
COc1ccc(CNC(=O)C[C@H]2C=C[C@@H](NC(=O)c3cccc(F)c3)[C@@H](CO)O2)cc1,-0.817
COc1ccccc1-c1ccc([C@H]2[C@H](CO)N3CCCCN(C(=O)CN4CCOCC4)C[C@@H]23)cc1,-3.22*
C[C@@H]1CCCCO[C@H](CN(C)Cc2ccc3c(c2)OCO3)[C@H](C)CN([C@H](C)CO)C(=O)c2cc(NS(=O)(=O)c3cn(C)cn3)ccc2O1,1.43
O=C1CCC(=O)N[C@H](c2ccc(F)cc2)C/C=C\C[C@@H](c2ccc(F)cc2)N1,-0.809
N#C[C@@H]1[C@@H](c2ccc(C#Cc3ccccc3F)cc2)[C@H](CO)N1C(=O)C1CC1,3.94
C[C@@H](O)C#Cc1ccc([C@@H]2[C@@H](CO)N3CCCCN(S(=O)(=O)Cc4ccccc4)C[C@H]23)cc1,4.58
SMILES,IDE exosite inh
N#Cc1cccc(-c2ccc([C@@H]3[C@H](CO)N4CCCCN(C(=O)Nc5cccc(F)c5)C[C@@H]34)cc2)c1,6.51
CCCNC(=O)N1CC2(CCN(C(=O)Nc3cccc(F)c3)CC2)c2c(n(C)c3cc(OC)ccc23)[C@H]1CO,-2.4
O=C(Cc1ccccn1)N1CC(=O)N2[C@H](CO)[C@H](c3ccc(C#CC4CC4)cc3)[C@@H]2C1,3.41
COc1ccc(C#Cc2ccc([C@@H]3[C@@H](CO)N4C(=O)CN(C(=O)c5ccncc5)C[C@@H]34)cc2)cc1,0.514
COc1ccccc1C#Cc1ccc([C@@H]2[C@@H](CO)N(C(=O)C3CCC3)[C@H]2C#N)cc1,-4.23*
CCCC#Cc1ccc([C@@H]2[C@H]3CN(S(=O)(=O)Cc4ccccc4)CC(=O)N3[C@H]2CO)cc1,4.61
